ELG1 genotoxic – qHTS screen for small molecules that induce genotoxicity in human embryonic kidney (HEK293T) cells expressing luciferase-tagged ELG1; Potency, µM (top dose mostly 46 µM), without a hit: top-dose activity change, positive = activation, most hits filed as activators; 1.3% of 330,000 active; HEK293T ELG1-luciferase reporter, luminescence, 16 h; further: % of control where 0% means no effect; nearly all actives have a fitted effect of over 60% in size
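After overnight (16 hr) compound treatment at 37 °C, ELG1-luciferase HEK293T cells were lysed with ONE-Glo; luminescence quantified 30 min later at room temperature.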
NPC1 prom act – qHTS Assay for NPC1 Promoter Activators; AID 485313, 2010; Potency, µM (titrated, usually from 9.22 µM), inactives show top-dose activation, actives largely listed as activators; 2.4% of 320,000 active; Huh7 NPC1 promoter luciferase reporter, 24 h; further: % of control where 0% means no effect; nearly all actives have a fitted effect of over 60% in size
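Stably transfected Huh7 (NPC1 promoter→luciferase), 1500 cells/well in Opti-MEM + 10% FBS, 2 h settle, then compound 24 h at 37 °C. Luminescence after 10 min with Amplite reagent.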
Rab9 prom act – qHTS Assay for Rab9 Promoter Activators; Potency, µM (titrated, usually from 9.22 µM), for the others: at the top dose activation, negative = inhibition, usual class: activators; Huh7 Rab9 promoter-luciferase reporter, luminescence, 24 h; 2.8% of 320,000 active; further: % of control where 0% means no effect; nearly all actives have a fitted effect of over 60% in size
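Using Huh7 cells stably transfected with Rab9 promoter–luciferase, compounds were incubated 24 h at 37 °C, 5% CO2; luciferase luminescence was read 10 min after reagent addition.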
SMN2 splice enh – qHTS Assay for Enhancers of SMN2 Splice Variant Expression; 2.8% of 210,000 active; HEK293 SMN2-luciferase splicing reporter, luminescence, 30-36 h; Potency, µM (top dose mostly 46.1 µM), for inactives: at the highest dose activity change, positive = activation, most hits filed as activators; further: % of control where 0% means no effect; nearly all actives have a fitted effect of over 55% in size
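HEK293 cells carry an SMN2 […]–luciferase reporter in which exon 7 inclusion puts luciferase in frame. Cells were plated 10-12 h before compound addition, then incubated 30-36 h at 37C. ONE-Glo luminescence was read; sodium butyrate at 4.5 mM final served as control.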
FLuc counter – qHTS profiling assay for firefly luciferase inhibitor/activator using purifed enzyme and Km concentrations of substrates (counterscreen for miR-21 project); Luciferin 4-monooxygenase (Photinus pyralis), P08659; purified FLuc, Km substrates, luminescence inhibition; Potency, µM (series often up to 57.5 µM), for inactives: top-dose activity change, negative = inhibition, actives largely listed as inhibitors; 6.9% of 360,000 active; AID 588342, 2011;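 further: plate controls were vehicle for no effect and reference inhibitor for full effect; nearly all actives have a fitted effect of over 55% in size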
Target sequence (P08659 whole entry, looked up): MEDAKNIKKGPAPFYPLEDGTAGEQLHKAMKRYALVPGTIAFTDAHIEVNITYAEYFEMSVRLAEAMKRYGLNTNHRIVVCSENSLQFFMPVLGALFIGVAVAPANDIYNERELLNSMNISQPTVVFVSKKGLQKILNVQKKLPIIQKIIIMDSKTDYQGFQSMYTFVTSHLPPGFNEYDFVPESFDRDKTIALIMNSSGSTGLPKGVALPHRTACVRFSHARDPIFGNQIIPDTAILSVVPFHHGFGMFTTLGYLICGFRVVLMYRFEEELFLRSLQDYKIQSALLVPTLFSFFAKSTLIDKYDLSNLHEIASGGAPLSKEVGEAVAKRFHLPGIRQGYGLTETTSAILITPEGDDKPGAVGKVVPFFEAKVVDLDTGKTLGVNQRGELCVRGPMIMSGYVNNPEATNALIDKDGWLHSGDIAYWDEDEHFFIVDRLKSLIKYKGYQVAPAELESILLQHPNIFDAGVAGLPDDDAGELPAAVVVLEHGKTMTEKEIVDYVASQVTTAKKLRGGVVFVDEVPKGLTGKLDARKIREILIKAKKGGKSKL
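Biochemical qHTS of compounds, final roughly 60 µM downward over six points, against 10 nM purified firefly luciferase using Km concentrations of substrates (10 uM D-luciferin, 10 uM ATP) in Tris acetate pH 7.5 buffer; luminescence output.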
* hit, by the source's call; ? = inconclusive; . = no result given; [ ] = another dose, or the depositor's remark. This is a sample that favours compounds with a hit; in the whole collection about 7.4% have one here. The call rests on the fitted dose curve; in most records, active means well fitted curve in the direction sought with a large enough effect; inconclusive means small, poorly fitted or top-dose-only effect, or another doubt; inactive means no such curve, though single readings can be large; an effect the other way counts as inactive or inconclusive. Potency means the concentration at half of the fitted maximal effect.

SMILES	ELG1 genotoxic	NPC1 prom act	Rab9 prom act	SMN2 splice enh	FLuc counter
COc1cc2c(cc1OC)C(c1ccc(Cl)cc1)N(c1cccc(C#N)c1)C(=O)C2 (stereo not given)	.	.	.	2%	2%
O=C(/C=C/c1ccccc1F)c1ccoc1	-1%	-4%	4%	1%	12µM*
COc1ccc(NC(=S)N2CCC(c3ccccc3)C2)cc1 (stereo not given)	9.2µM*	2.5µM*	2µM*	.	6.7µM*
CC(Sc1nnc(NC2CC2)s1)C(=O)Nc1ccc(N2CCOCC2)cc1 (stereo not given)	1%	1%	-6%	.	-1%
CCc1ccc(NC(=O)c2ccc3c(O)c(S(=O)(=O)c4ccccc4)c(=O)[nH]c3c2)cc1	.	.	.	.	4.3µM*
c1ccc(Sc2cnc3ccccc3n2)cc1	.	.	.	11%	21µM*
COc1ccc(O)c(/C=C(\C#N)C(=O)Nc2ccccn2)c1	17%	-2%	-2%	.	2.4µM*
Cc1ccc(NC(=O)CCCn2nc(C)c3sc4ccccc4c3c2=O)c(Cl)c1	.	.	.	.	6µM*
Cc1cccc(Nc2nnc(SCc3cc(=O)n4cc(C)ccc4n3)s2)c1	-11%	-1%	0%	-10%	-5%
O=C(CCc1ccccc1)NCc1ccc2c(c1)OCO2	-6%	0%	2%	.	0%
Cc1ccc(C)c(Cn2c(=O)cc(C)c3c(C)nn(C)c32)c1	.	.	.	.	-14%
O=C1C2C(C(=O)N1/N=C/c1cc([N+](=O)[O-])ccc1O)C1C=CC2C12CC2 (stereo not given)	-2%	-1%	5%	1%	-16%
O=C(N/N=C/c1cccc2cccnc12)c1ccccc1O	21µM*	-1%	-9%	.	7.6µM*
C/C(CC(=O)Nc1cc(C)ccn1)=N\NC(=O)c1ccc(C(C)(C)C)cc1	0%	0%	9%	.	11µM*
CCCCNC(=O)C1CCN(Cc2ccc(OCc3ccccc3)cc2)CC1	?	?	?	?	19µM*
Cc1cc(C)n(-c2ncccc2[N+](=O)[O-])n1	0%	0%	-5%	.	1%
CCCCCNC(=O)c1c[nH]c2ccc(S(=O)(=O)N3CCC(C)CC3)cc2c1=O	.	.	.	.	-9%
C=CCn1c(=NC(=O)c2cccc(N3C(=O)CCC3=O)c2)sc2cccc(OC)c21	-8%	1%	-3%	.	?
COC(=O)c1sccc1-c1ccc(C(=O)Nc2cccc(Cl)c2)o1	14%	?	3.5µM*	?	9.5µM*
O=C(COc1ccccc1C(=O)N/N=C\c1ccc(O)c(O)c1)N/N=C/c1ccc(O)c(O)c1	0%	-5%	-9%	?	6.7µM*
O=C(OCC(=O)c1ccc[nH]1)c1ccccc1	?	8%	?	-30%	17µM*
O=C(Nc1nn[nH]n1)c1nc(-c2ccccc2)cc(=O)[nH]1	.	.	.	-4%[9.22 µM]	.
O=C(Nc1ccc2oc(-c3cccnc3)nc2c1)c1ccco1	16%	?	?	3%	15µM*
CN(CCC1CCCCO1)C(=O)c1cc(COc2ccc(F)cc2F)on1 (stereo not given)	-2%	6%	5%	.	-13%
CCn1cnc2cc(NCc3nc4ccccc4n3C)ccc21	1.6µM*	0.79µM*	0.5µM*	7.1µM*	3µM*
SMILES	ELG1 genotoxic	NPC1 prom act	Rab9 prom act	SMN2 splice enh	FLuc counter
O=C(c1cccc(NS(=O)(=O)c2cccc([N+](=O)[O-])c2)c1)N1CCOCC1	-5%	2%	-4%	12%	-3%
CCCCN(CC)CCNC(=O)Cn1c(=O)c2cccn2c2cccnc21	.	.	.	.	-4%
O=C(O)c1cc(-c2ccc3c(c2)OCO3)nc2ccc(Br)cc12	5%	10%	11%	7%	3µM*
CCc1ccc2oc(C(=O)Nc3nc(-c4ccc(F)cc4)ns3)c(C)c2c1	.	.	.	6%	6.7µM*
CC(C)COc1ccc(C(=O)Nc2ccc(NC(=O)c3ccco3)c(Cl)c2)cc1	?	-1%	2%	-26%	-20%
Cc1nn(-c2ccc(Cl)cc2)c(=O)c2ccccc12	?	4.5µM*	2.8µM*	13µM*	17µM*
Cc1nn(-c2ccccc2)c(Cl)c1/C=N/NC(=O)c1ccc(NS(=O)(=O)c2cccs2)cc1	?	?	?	13µM*	0.85µM*
COc1cccc(/C=N/Nc2ccc([N+](=O)[O-])cn2)c1O	2.6µM*	-23%	-25%	.	0.76µM*
CCc1cc2c(=O)n(-c3ccc(Br)cc3)cnc2s1	?	2.5µM*	2.5µM*	5µM*	?
COC(=O)c1ccc(N2C(=O)Cc3cc(OC)c(OC)cc3C2c2ccc(F)cc2)cc1 (stereo not given)	.	.	.	11%	0%
N#C/C(=C\c1ccncc1)c1nc2ccccc2o1	3%	0%	11%	.	-17%
Nc1nc(Cl)nc2c1ncn2[C@@H]1O[C@H](COP(=O)(O)OP(=O)(O)OP(=O)(O)O)[C@@H](O)[C@H]1O	.	1%[46.1 µM]	-4%[46.1 µM]	.	.
Cn1cccc1C(=O)OCC(=O)c1cc2ccccc2o1	22%	16%	11%	5%	12µM*
COc1cccc(CNC(=O)c2sc3nc[nH]c(=O)c3c2C)c1	.	.	.	.	-8%
CC(=O)Nc1ccc(S(=O)(=O)NCCc2cn3ccsc3n2)cc1	.	.	.	.	-6%
CC(C)OC(=O)CC(=O)CSc1nc2c(cc1C#N)CCCC2	.	.	.	2%	13µM*
COc1cc(/C=N/Nc2nncc3ccccc23)cc(OC)c1OC	?	1.6µM*	?	.	8.5µM*
CCOC(=O)c1c(C)[nH]c(C)c1S(=O)(=O)N1CCCC(C(=O)N2CCN(c3cccc(Cl)c3)CC2)C1 (stereo not given)	.	.	.	.	7%
CC1CCN(C(=O)Cn2cnc3c(cnn3C(C)(C)C)c2=O)CC1	?	?	3.2µM*	16µM*	?
COc1ccc(C(=O)Nc2nc(-c3ccc(Br)cc3)ns2)cc1	.	.	.	.	2%
O=C(Nc1ccccc1)OC1CC2CC1C1CCCC21 (stereo not given)	?	?	2.5µM*	.	7.6µM*
Cc1ccc(OCc2ccc(C(=O)Nc3nccs3)o2)cc1	3%	26%	16%	10%	17µM*
CCC1CCCCN1C(=O)c1sc(-n2nc(C)c(Cc3ccccc3)c2C)nc1C (stereo not given)	.	.	.	.	-11%
CCC(=O)Nc1nnc(SCC(=O)Nc2ccc3c(c2)OCCO3)s1	3%	-1%	.	.	-18%
Cc1[nH]n(-c2ccccc2)c(=O)c1/C=N/NC(=O)COc1ccccc1[N+](=O)[O-]	10%	1%	-8%	-99%	21µM*
O=C(O)/C=C\C(=O)NNC(=O)c1cc(-c2ccccc2)n[nH]1	-1%	-1%	3%	.	11µM*
CCCn1c(C)cs/c1=N\C(=S)Nc1ccccc1	2%	9%	3%	1%	3%

Compound activity: PubChem BioAssay, National Center for Advancing Translational Sciences (NCATS)
